Measurements from the supplement of paper PMC4022240.
± gives the standard deviation.

Legend:
Assay in all cases: peptide microarray binding signal (635 nm), min-max normalized on array (fraction of array maximum); higher = stronger binding
Conditions in all cases: peptide region: H4 38-50
[1] = molecular target: T1, HaloTag-ATRX ADD domain (163-292)
T1 chain: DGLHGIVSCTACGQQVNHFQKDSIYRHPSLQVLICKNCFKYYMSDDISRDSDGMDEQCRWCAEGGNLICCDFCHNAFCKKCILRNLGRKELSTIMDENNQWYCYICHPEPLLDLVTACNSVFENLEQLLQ
Outline: (§1)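 For each library, binding signal was taken as the triplicate-spot mean intensity and then min-max scaled. Spots of histone 13-mer peptide–cellulose conjugates on nitrocellulose, printed in triplicate with a Cy3 tracer, were probed for 1 h at 4°C with either biotin-labelled HaloTag reader fusions (10 nM to 1 μM) and streptavidin-Alexa Fluor 647 or rabbit histone antibodies (1:10,000 to 1:2,000) and anti-rabbit Alexa 647. Readout at 635 nm came from an Axon GenePix 4000B.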

[2] = molecular target: HaloTag-ING2 PHD (mouse Ing2 200-280)
Outline: as §1

[3] = molecular target: anti-H3K4me3 antibody ab8580
Outline: as §1

[4] = molecular target: anti-H3K9me3 antibody ab8898
Outline: as §1

[5] = peptide modifications: H4R45me1, binder concentration: 1:2,000 dilution
[6] = peptide modifications: H4R45me1, binder concentration: 1:10,000 dilution
[7] = peptide modifications: H4K44me1 H4R45me1, binder concentration: 1:2,000 dilution
[8] = peptide modifications: H4K44me1 H4R45me1, binder concentration: 1:10,000 dilution
[9] = peptide modifications: H4K44me2 H4R45me2s, binder concentration: 1:2,000 dilution
[10] = peptide modifications: H4K44me2 H4R45me2s, binder concentration: 1:10,000 dilution
[11] = peptide modifications: H4K44me1 H4R45me2a, binder concentration: 1:2,000 dilution
[12] = peptide modifications: H4K44me1 H4R45me2a, binder concentration: 1:10,000 dilution
[13] = peptide modifications: H4K44me2 H4R45me2a, binder concentration: 1:2,000 dilution
[14] = peptide modifications: H4K44me2 H4R45me2a, binder concentration: 1:10,000 dilution
[15] = peptide modifications: H4K44me2 H4R45me1, binder concentration: 1:2,000 dilution
[16] = peptide modifications: H4K44me3 H4R45me2a, binder concentration: 1:2,000 dilution
[17] = peptide modifications: H4K44me3 H4R45me2a, binder concentration: 1:10,000 dilution
[18] = peptide modifications: H4R45me2s, binder concentration: 1:2,000 dilution
[19] = peptide modifications: H4R45me2s, binder concentration: 1:10,000 dilution
[20] = peptide modifications: H4K44me3, binder concentration: 1:2,000 dilution
[21] = peptide modifications: H4K44me3, binder concentration: 1:10,000 dilution
[22] = peptide modifications: H4R45me2a, binder concentration: 1:2,000 dilution
[23] = peptide modifications: H4R45me2a, binder concentration: 1:10,000 dilution

ARRGGVKRISGLI [H4 38-50 A R R G G V K Rme I S G L I]
peptide microarray binding signal ([1]; peptide modifications: H4R45me1, binder concentration: 50 nM): 0.00486 ± 6.2e-05
peptide microarray binding signal ([1]; peptide modifications: H4R45me1, binder concentration: 500 nM): 0.0107 ± 0.00046
peptide microarray binding signal ([2]; peptide modifications: H4R45me1, binder concentration: 10 nM): 0.01247 ± 0.00012
peptide microarray binding signal ([2]; peptide modifications: H4R45me1, binder concentration: 100 nM): 0.0215 ± 0.0011
peptide microarray binding signal [3, 5]: 0.00306 ± 5.9e-05
peptide microarray binding signal [3, 6]: 0.00508 ± 7.3e-05
peptide microarray binding signal [4, 5]: 0.0021 ± 4.5e-05
peptide microarray binding signal [4, 6]: 0.0019 ± 3.6e-05

ARRGGVKRISGLI [H4 38-50 A R R G G V Kme Rme I S G L I]
peptide microarray binding signal ([1]; peptide modifications: H4K44me1 H4R45me1, binder concentration: 50 nM): 0.0377 ± 0.00093
peptide microarray binding signal ([1]; peptide modifications: H4K44me1 H4R45me1, binder concentration: 500 nM): 0.0199 ± 0.00027
peptide microarray binding signal ([2]; peptide modifications: H4K44me1 H4R45me1, binder concentration: 10 nM): 0.0751 ± 0.0022
peptide microarray binding signal ([2]; peptide modifications: H4K44me1 H4R45me1, binder concentration: 100 nM): 0.031 ± 0.0006
peptide microarray binding signal [3, 7]: 0.00727 ± 0.00021
peptide microarray binding signal [3, 8]: 0.02163 ± 0.00021
peptide microarray binding signal [4, 7]: 0.0055 ± 9.8e-05
peptide microarray binding signal [4, 8]: 0.02058 ± 0.00019

ARRGGVKRISGLI [H4 38-50 A R R G G V Kme2 Rme2s I S G L I]
peptide microarray binding signal ([1]; peptide modifications: H4K44me2 H4R45me2s, binder concentration: 50 nM): 0.00586 ± 0.00025
peptide microarray binding signal ([1]; peptide modifications: H4K44me2 H4R45me2s, binder concentration: 500 nM): 0.0125 ± 0.00027
peptide microarray binding signal ([2]; peptide modifications: H4K44me2 H4R45me2s, binder concentration: 10 nM): 0.0175 ± 0.00042
peptide microarray binding signal ([2]; peptide modifications: H4K44me2 H4R45me2s, binder concentration: 100 nM): 0.0397 ± 0.019
peptide microarray binding signal [3, 9]: 0.00361 ± 0.00025
peptide microarray binding signal [3, 10]: 0.00611 ± 0.00033
peptide microarray binding signal [4, 9]: 0.0037 ± 0.00027
peptide microarray binding signal [4, 10]: 0.00484 ± 0.00089

ARRGGVKRISGLI [H4 38-50 A R R G G V Kme Rme2a I S G L I]
peptide microarray binding signal ([1]; peptide modifications: H4K44me1 H4R45me2a, binder concentration: 50 nM): 0.0254 ± 0.0015
peptide microarray binding signal ([1]; peptide modifications: H4K44me1 H4R45me2a, binder concentration: 500 nM): 0.016 ± 0.00078
peptide microarray binding signal ([2]; peptide modifications: H4K44me1 H4R45me2a, binder concentration: 10 nM): 0.0305 ± 0.00031
peptide microarray binding signal ([2]; peptide modifications: H4K44me1 H4R45me2a, binder concentration: 100 nM): 0.0275 ± 0.00071
peptide microarray binding signal [3, 11]: 0.00417 ± 0.00012
peptide microarray binding signal [3, 12]: 0.00987 ± 0.00037
peptide microarray binding signal [4, 11]: 0.00331 ± 7.1e-05
peptide microarray binding signal [4, 12]: 0.00974 ± 0.0007

ARRGGVKRISGLI [H4 38-50 A R R G G V Kme2 Rme2a I S G L I]
peptide microarray binding signal ([1]; peptide modifications: H4K44me2 H4R45me2a, binder concentration: 50 nM): 0.00665 ± 0.0002
peptide microarray binding signal ([1]; peptide modifications: H4K44me2 H4R45me2a, binder concentration: 500 nM): 0.00881 ± 0.00022
peptide microarray binding signal ([2]; peptide modifications: H4K44me2 H4R45me2a, binder concentration: 10 nM): 0.00859 ± 0.00016
peptide microarray binding signal ([2]; peptide modifications: H4K44me2 H4R45me2a, binder concentration: 100 nM): 0.0109 ± 0.00048
peptide microarray binding signal [3, 13]: 0.00187 ± 6e-05
peptide microarray binding signal [3, 14]: 0.00371 ± 0.00016
peptide microarray binding signal [4, 13]: 0.00208 ± 4.3e-05
peptide microarray binding signal [4, 14]: 0.00265 ± 9.3e-05

ARRGGVKRISGLI [H4 38-50 A R R G G V Kme2 Rme I S G L I]
peptide microarray binding signal ([1]; peptide modifications: H4K44me2 H4R45me1, binder concentration: 500 nM): 0.00233 ± 8.5e-05
peptide microarray binding signal ([2]; peptide modifications: H4K44me2 H4R45me1, binder concentration: 100 nM): 0.00361 ± 0.00019
peptide microarray binding signal [3, 15]: 0.000491 ± 1.3e-05
peptide microarray binding signal [4, 15]: 0.000347 ± 9.2e-06

ARRGGVKRISGLI [H4 38-50 A R R G G V Kme3 Rme2a I S G L I]
peptide microarray binding signal ([1]; peptide modifications: H4K44me3 H4R45me2a, binder concentration: 50 nM): 0.00524 ± 0.00017
peptide microarray binding signal ([1]; peptide modifications: H4K44me3 H4R45me2a, binder concentration: 500 nM): 0.00852 ± 0.00069
peptide microarray binding signal ([2]; peptide modifications: H4K44me3 H4R45me2a, binder concentration: 10 nM): 0.0304 ± 0.0024
peptide microarray binding signal ([2]; peptide modifications: H4K44me3 H4R45me2a, binder concentration: 100 nM): 0.0612 ± 0.0075
peptide microarray binding signal [3, 16]: 0.0239 ± 0.0068
peptide microarray binding signal [3, 17]: 0.016 ± 0.00029
peptide microarray binding signal [4, 16]: 0.0197 ± 0.0016
peptide microarray binding signal [4, 17]: 0.009686 ± 5.3e-05

ARRGGVKRISGLI [H4 38-50 A R R G G V K Rme2s I S G L I]
peptide microarray binding signal ([1]; peptide modifications: H4R45me2s, binder concentration: 50 nM): 0.0042 ± 0.00012
peptide microarray binding signal ([1]; peptide modifications: H4R45me2s, binder concentration: 500 nM): 0.00971 ± 0.0016
peptide microarray binding signal ([2]; peptide modifications: H4R45me2s, binder concentration: 10 nM): 0.0212 ± 0.0027
peptide microarray binding signal ([2]; peptide modifications: H4R45me2s, binder concentration: 100 nM): 0.0349 ± 0.0095
peptide microarray binding signal [3, 18]: 0.00542 ± 0.0019
peptide microarray binding signal [3, 19]: 0.00702 ± 0.0012
peptide microarray binding signal [4, 18]: 0.00222 ± 0.0001
peptide microarray binding signal [4, 19]: 0.00173 ± 4.4e-05

ARRGGVKRISGLI [H4 38-50 A R R G G V Kme3 R I S G L I]
peptide microarray binding signal ([1]; peptide modifications: H4K44me3, binder concentration: 50 nM): 0.00367 ± 6.4e-05
peptide microarray binding signal ([1]; peptide modifications: H4K44me3, binder concentration: 500 nM): 0.00671 ± 0.00031
peptide microarray binding signal ([2]; peptide modifications: H4K44me3, binder concentration: 10 nM): 0.00859 ± 9.7e-05
peptide microarray binding signal ([2]; peptide modifications: H4K44me3, binder concentration: 100 nM): 0.0129 ± 0.00014
peptide microarray binding signal [3, 20]: 0.00104 ± 4.6e-05
peptide microarray binding signal [3, 21]: 0.0016 ± 2.7e-05
peptide microarray binding signal [4, 20]: 0.0011 ± 0.0001
peptide microarray binding signal [4, 21]: 0.00161 ± 5.6e-05

ARRGGVKRISGLI [H4 38-50 A R R G G V K Rme2a I S G L I]
peptide microarray binding signal ([1]; peptide modifications: H4R45me2a, binder concentration: 50 nM): 0.00589 ± 0.00093
peptide microarray binding signal ([1]; peptide modifications: H4R45me2a, binder concentration: 500 nM): 0.0275 ± 0.023
peptide microarray binding signal ([2]; peptide modifications: H4R45me2a, binder concentration: 10 nM): 0.0152 ± 0.0026
peptide microarray binding signal ([2]; peptide modifications: H4R45me2a, binder concentration: 100 nM): 0.024 ± 0.0022
peptide microarray binding signal [3, 22]: 0.00185 ± 3.4e-05
peptide microarray binding signal [3, 23]: 0.00468 ± 0.0014
peptide microarray binding signal [4, 22]: 0.00134 ± 0.00014
peptide microarray binding signal [4, 23]: 0.00144 ± 7.5e-05
